Assay [1] can be described thus: Nuclear factor erythroid 2-related factor 2/antioxidant responsive element (Nrf2/ARE) small molecule agonists: qHTS cell viability counter screen in human keratinocytes (AID 1919968; active = well fitted curve in the direction sought with a large enough effect in the repeat runs; an effect the other way counts as inactive or inconclusive; note: nearly all actives have a fitted effect of over 55% in size). An outline of the steps:
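KeratinoSens HaCaT cells, 1,500/well, preincubated 5 h, then exposed to compounds in DMSO for 23 h at 37 C/5% CO2. Viability read as CellTiter-Fluor fluorescence after 1 h, in the same wells as the ARE-luciferase read.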
Background: In qHTS, concentration-response curves come from the screen itself.

The nature of assay [2]: Nuclear factor erythroid 2-related factor 2/antioxidant responsive element (Nrf2/ARE) small molecule agonists: luciferase reporter gene qHTS assay in human keratinocytes (AID 1919969). Note: nearly all actives have a fitted effect of over 35% in size. Note: potency is the fitted concentration of half-maximal effect. Background: In a reporter assay the amount or activity of a reporter protein is the signal.
The target of assay [3] is Gonadotropin-releasing hormone receptor (Homo sapiens) (UniProt P30968). As to the kind of experiment: Human gonadotropin-releasing hormone receptor (GnRHR) small molecule agonists, calcium flux assay in GnRHR-HEK293 cells (AID 1920063). Note: nearly all actives have a fitted effect of over 35% in size. A digest of the protocol:
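HEK293 cells stably expressing human GnRHR were dye-loaded for 1 h at 37 C. Compound was added in agonist mode and fluorescence (Ex/Em 480/540) recorded kinetically for 3 min. Fifteen concentrations, triplicates.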
In general terms: A change in cytosolic calcium serves as a functional read-out for many receptors and channels.

Assay [4] addresses KiSS-1 receptor (Homo sapiens) (UniProt Q969F8). Kind of assay: Human kisspeptin (KISS1R) small molecule agonists, calcium flux assay in KISS1R-HEK293 cells (AID 1920064; active = well fitted curve in the direction sought with a large enough effect in the repeat runs; an effect the other way counts as inactive or inconclusive). A digest of the protocol:
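HEK293 cells stably expressing human KISS1R were loaded with calcium dye for 1 h at 37 C, then given compound; fluorescence (Ex/Em 480/540) was read kinetically for 3 min. Fifteen concentrations, triplicate.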

Assay [5] can be described thus: G protein-coupled receptor (GPCR) small molecule agonists, calcium flux assay: HEK293 wild type cell line counter screen (AID 1920065). An outline of the steps: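 Wild-type HEK293 cells plated 18 h, loaded with calcium dye 1 h at 37 C, then compounds added in agonist mode (ATP as positive control). Kinetic fluorescence Ex/Em 480/540 recorded 3 min at 1 sec intervals; 15 concentrations, triplicate.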

Assay [6] is described as follows: p53 small molecule agonists, cell-based qHTS assay with human liver microsomes (AID 1963577). Note: potency is the fitted concentration of half-maximal effect. An outline of the steps: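 p53RE-bla reporter cells were pre-incubated 5 h at 37 C, then treated with compounds plus human liver microsomes (0.5 mg/mL final) and NADPH (0.5 mg/mL final) for 16 h at 37 C. Beta-lactamase activity was read by LiveBLAzer fluorescence after 2 h at room temperature.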

Assay [7] can be described thus: p53 small molecule agonists, cell-based qHTS assay with human liver microsomes: qHTS cell viability counter screen (AID 1963579). Note: nearly all actives have a fitted effect of over 45% in size. An outline of the steps:
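p53RE-bla cells (4,000/well) were pre-incubated 5 h at 37 C, then given compounds in DMSO plus human liver microsomes (0.5 mg/mL final) and NADPH (0.5 mg/mL final) for 16 h at 37 C. Viability was read by CellTiter-Glo luminescence.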

The nature of assay [8]: p53 small molecule agonists, cell-based qHTS assay with rat liver microsomes: qHTS cell viability counter screen (AID 1963580). Note: nearly all actives have a fitted effect of over 45% in size. A digest of the protocol:
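p53RE-bla HCT-116 cells were exposed 16 h at 37 C to compounds with rat liver microsomes (0.5 mg/mL) and NADPH (0.5 mg/mL). Viability was measured in the same wells as ATP content by CellTiter-Glo luminescence.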

Assay [9] in a line: p53 small molecule agonists, cell-based qHTS assay: qHTS cell viability counter screen (AID 1963581). Note: nearly all actives have a fitted effect of over 45% in size. Note: potency is the fitted concentration of half-maximal effect. An outline of the steps: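 p53RE-bla HCT-116 cells, compounds added 5 h after plating and incubated 16 h at 37 C. Cytotoxicity measured in the same wells as intracellular ATP by CellTiter-Glo luminescence after 30 min at room temperature.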
Assay [10] in a line: p53 small molecule agonists, cell-based qHTS assay (AID 1963582; active = well fitted activation curve with a large enough effect in the signal ratio in the repeat runs, not every such curve was filed as active; the % refers to the signal ratio). A digest of the protocol:
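p53RE-bla reporter cells, compounds added in DMSO after 5 h plating, incubated 16 h at 37 C. Beta-lactamase read via 2 h room-temperature LiveBLAzer B/G FRET substrate, fluorescence intensity.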

Assay [11] concerns the target 5-hydroxytryptamine receptor 2A (Homo sapiens) (UniProt P28223). Kind of assay: 5-hydroxytryptamine receptor 2A (HTR2A) small molecule antagonists, cell-based qHTS assay (AID 1963586). Note: nearly all actives have a fitted effect of over 45% in size. An outline of the steps: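 Antagonist-mode intracellular calcium assay: DOI (4 nM) added after 5 min compound pre-incubation at room temperature to dye-loaded HTR2A-CHO cells. Fluorescence followed for 3 min, sampled every second.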

Assay [12] shares this target. As to the kind of experiment: 5-hydroxytryptamine receptor 2A (HTR2A) small molecule agonists, cell-based qHTS assay (AID 1963587). Note: nearly all actives have a fitted effect of over 30% in size. A digest of the protocol:
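CHO cells stably expressing human HTR2A, plated 18 h, loaded with calcium dye 1 h at 37 C. Agonist mode: compounds added and intracellular calcium fluorescence recorded kinetically for 2 min at 1 sec intervals.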

For assay [13], the target named is Muscarinic acetylcholine receptor M1 (Homo sapiens) (UniProt P11229). As to the kind of experiment: Cholinergic receptor muscarinic 1 (CHRM1) small molecule antagonists, cell-based qHTS assay (AID 1963588). Note: nearly all actives have a fitted effect of over 40% in size. An outline of the steps: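 CHRM1-CHO calcium-flux assay, antagonist mode. Cells were seeded 18 h, dye-loaded 1 h at 37 C and given compound for 5 min at RT, then acetylcholine was added at 50nM. FDSS fluorescence was read 3 min; 15 concentrations, three runs.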
Sequence of Muscarinic acetylcholine receptor M1 (Homo sapiens) (P11229 whole entry, looked up): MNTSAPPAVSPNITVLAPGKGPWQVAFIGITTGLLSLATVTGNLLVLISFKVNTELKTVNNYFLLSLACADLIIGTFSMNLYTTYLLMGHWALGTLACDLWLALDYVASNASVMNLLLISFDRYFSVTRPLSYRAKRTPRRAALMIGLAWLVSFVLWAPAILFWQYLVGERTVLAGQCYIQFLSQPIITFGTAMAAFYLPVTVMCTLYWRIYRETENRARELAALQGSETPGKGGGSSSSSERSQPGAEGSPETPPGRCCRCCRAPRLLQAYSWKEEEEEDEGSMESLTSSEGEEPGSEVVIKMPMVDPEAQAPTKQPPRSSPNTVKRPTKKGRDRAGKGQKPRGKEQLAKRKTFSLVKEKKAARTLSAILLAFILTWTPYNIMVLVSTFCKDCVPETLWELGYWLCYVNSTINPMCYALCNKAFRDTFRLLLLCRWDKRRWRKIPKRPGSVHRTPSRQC

The nature of assay [14]: cAMP Responsive Elements (CRE) small molecule agonists, cell-based qHTS assay (AID 1963590). A digest of the protocol: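 CRE-bla HEK 293T cells, 2,000/well in DMEM with 10% dialyzed FBS and 25 mM HEPES, pre-incubated 18 h at 37 C, then exposed to compound 3 h at 37 C. Beta-lactamase reporter read with LiveBLAzer B/G FRET substrate after 2 h at room temperature.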
Assay [15] is described as follows: cAMP Responsive Elements (CRE) small molecule antagonists, cell-based qHTS assay (AID 1963591; active = well fitted inhibition curve with a large enough effect in the signal ratio in the repeat runs, not every such curve was filed as active; the % refers to the signal ratio; note: potency is the fitted concentration of half-maximal effect). An outline of the steps: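 CRE-bla HEK293T cells plated 18 h, then given compound plus NKH477 at 0.25 uM final for 3 h at 37C. Beta-lactamase reporter read with LiveBLAzer B/G FRET substrate after 2 h at room temperature.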
Assay [16] deals with Beta-2 adrenergic receptor (Homo sapiens) (UniProt P07550). Kind of assay: Adrenergic beta2 receptor (ADRB2) small molecule antagonists, cell-based qHTS assay (AID 1963592). Note: series mostly up to about 92 µM; nearly all actives have a fitted effect of over 50% in size. An outline of the steps:
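Cells (CHO, stable ADRB2 overexpression) incubated 18-20hr at 37C; compounds added from DMSO; agonist mix (1nM isoproterenol, 100uM IBMX, 25uM Ro-20-1724) added; 0.5hr RT; d2-cAMP and anti-cAMP-cryptate added; 1hr RT; 665/615 nm read.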

Assay [17] has the same target. As to the kind of experiment: Adrenergic beta2 receptor (ADRB2) small molecule agonists, cell-based qHTS assay (AID 1963593).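 Note: CHO cells stably overexpressing human ADRB2.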 A digest of the protocol:
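CHO cells stably over-expressing ADRB2 were plated overnight at 37C, then dosed with compounds plus a stimulation mix containing 100uM IBMX and 25uM Ro-20-1724 for 0.5hr at room temperature. cAMP was measured by HTRF competition, 1hr.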

For assay [18], the target named is D(2) dopamine receptor (Homo sapiens) (UniProt P14416). Kind of assay: Dopamine D2 receptor (DRD2) small molecule agonists, cell-based qHTS assay (AID 1963594). Note: nearly all actives have a fitted effect of over 35% in size. Note: potency is the fitted concentration of half-maximal effect. An outline of the steps:
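HEK293 cells stably expressing human DRD2, pre-treated with PDE inhibitor Ro20-1724 (0.1 mM final) and compound 10 min at room temperature, then stimulated with NKH477 (200nM […]) for 30 min. cAMP read by HTRF (665/620 nm).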

The target is the same in assay [19]. As to the kind of experiment: Dopamine D2 receptor (DRD2) small molecule antagonists, cell-based qHTS assay (AID 1963595; active = well fitted inhibition curve with a large enough effect in the signal ratio in the repeat runs, with a control signal flat; the % refers to the signal ratio). A digest of the protocol: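 HEK293 cells stably expressing DRD2, preincubated with 0.1 mM Ro20-1724 and compounds 10 min, were stimulated with 200 nM NKH477 plus 12 nM quinpirole for 30 min at room temperature; cAMP measured by HTRF (665/620 nm).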

In assay [20] the target is Muscarinic acetylcholine receptor M1 (Homo sapiens) (UniProt P11229). Kind of assay: Cholinergic receptor muscarinic 1 (CHRM1) small molecule agonists, cell-based qHTS assay (AID 1963589). Note: nearly all actives have a fitted effect of over 35% in size. An outline of the steps: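 CHO cells stably expressing human CHRM1 were loaded with calcium dye for 1 h at 37 C, then compound was added in agonist mode. Intracellular calcium fluorescence was followed kinetically at 1 s intervals. Fifteen concentrations were tested in three independent runs.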

Several values for one entry are separate records, joined by “and”; a condition that tells them apart may be missing. Identical values can stand only once. Results filed as inconclusive are left out. Some structures have more than one record in an assay (separate samples or runs), and their calls can disagree. Activity calls are given as the source filed them. Unless noted, calls come from the whole dose curve.

Sequence of KiSS-1 receptor (Homo sapiens) (Q969F8 whole entry, looked up): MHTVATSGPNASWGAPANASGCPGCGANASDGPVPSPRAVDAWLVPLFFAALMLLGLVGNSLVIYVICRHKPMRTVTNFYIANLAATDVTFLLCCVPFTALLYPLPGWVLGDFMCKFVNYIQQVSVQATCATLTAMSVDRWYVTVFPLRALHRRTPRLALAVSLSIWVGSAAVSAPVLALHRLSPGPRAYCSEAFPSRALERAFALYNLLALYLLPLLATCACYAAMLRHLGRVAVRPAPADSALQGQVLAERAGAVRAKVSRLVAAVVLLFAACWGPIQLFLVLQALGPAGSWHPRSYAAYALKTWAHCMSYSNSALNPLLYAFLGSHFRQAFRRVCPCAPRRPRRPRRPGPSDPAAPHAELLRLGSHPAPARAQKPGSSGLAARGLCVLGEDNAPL
Sequence of 5-hydroxytryptamine receptor 2A (Homo sapiens) (P28223 whole entry, looked up): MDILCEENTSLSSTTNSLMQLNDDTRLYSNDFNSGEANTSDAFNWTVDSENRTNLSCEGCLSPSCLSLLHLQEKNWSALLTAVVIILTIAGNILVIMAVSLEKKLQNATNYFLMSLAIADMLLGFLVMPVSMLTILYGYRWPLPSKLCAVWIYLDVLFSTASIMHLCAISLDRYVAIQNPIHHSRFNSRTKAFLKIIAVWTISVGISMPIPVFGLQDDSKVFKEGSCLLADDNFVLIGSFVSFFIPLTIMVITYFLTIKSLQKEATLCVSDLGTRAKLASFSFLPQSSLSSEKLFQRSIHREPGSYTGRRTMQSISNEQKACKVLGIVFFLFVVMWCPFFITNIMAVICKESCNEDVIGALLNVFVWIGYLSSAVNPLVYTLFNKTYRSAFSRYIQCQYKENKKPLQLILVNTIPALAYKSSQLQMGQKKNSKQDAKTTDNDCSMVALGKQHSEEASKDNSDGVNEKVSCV
Sequence of Gonadotropin-releasing hormone receptor (Homo sapiens) (P30968 whole entry, looked up): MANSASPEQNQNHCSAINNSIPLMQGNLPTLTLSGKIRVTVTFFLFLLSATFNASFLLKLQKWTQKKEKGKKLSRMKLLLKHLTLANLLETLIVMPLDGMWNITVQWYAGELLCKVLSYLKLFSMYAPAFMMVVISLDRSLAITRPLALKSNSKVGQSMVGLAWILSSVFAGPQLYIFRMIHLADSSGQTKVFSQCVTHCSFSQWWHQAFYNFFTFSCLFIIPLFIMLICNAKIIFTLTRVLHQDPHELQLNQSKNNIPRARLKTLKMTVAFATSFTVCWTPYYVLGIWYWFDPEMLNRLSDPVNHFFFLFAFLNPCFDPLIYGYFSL
Sequence of Beta-2 adrenergic receptor (Homo sapiens) (P07550 whole entry, looked up): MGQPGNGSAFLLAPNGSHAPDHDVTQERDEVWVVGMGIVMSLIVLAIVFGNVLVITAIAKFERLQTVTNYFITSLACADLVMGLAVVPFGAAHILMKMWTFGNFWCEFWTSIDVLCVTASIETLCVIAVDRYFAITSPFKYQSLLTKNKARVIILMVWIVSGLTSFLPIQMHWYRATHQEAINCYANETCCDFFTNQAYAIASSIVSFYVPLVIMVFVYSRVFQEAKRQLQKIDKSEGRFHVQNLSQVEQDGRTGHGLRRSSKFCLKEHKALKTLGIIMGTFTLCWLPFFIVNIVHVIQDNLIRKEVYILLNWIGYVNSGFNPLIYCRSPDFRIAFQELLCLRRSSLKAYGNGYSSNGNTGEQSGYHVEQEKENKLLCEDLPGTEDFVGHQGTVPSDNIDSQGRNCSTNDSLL
Sequence of D(2) dopamine receptor (Homo sapiens) (P14416 whole entry, looked up): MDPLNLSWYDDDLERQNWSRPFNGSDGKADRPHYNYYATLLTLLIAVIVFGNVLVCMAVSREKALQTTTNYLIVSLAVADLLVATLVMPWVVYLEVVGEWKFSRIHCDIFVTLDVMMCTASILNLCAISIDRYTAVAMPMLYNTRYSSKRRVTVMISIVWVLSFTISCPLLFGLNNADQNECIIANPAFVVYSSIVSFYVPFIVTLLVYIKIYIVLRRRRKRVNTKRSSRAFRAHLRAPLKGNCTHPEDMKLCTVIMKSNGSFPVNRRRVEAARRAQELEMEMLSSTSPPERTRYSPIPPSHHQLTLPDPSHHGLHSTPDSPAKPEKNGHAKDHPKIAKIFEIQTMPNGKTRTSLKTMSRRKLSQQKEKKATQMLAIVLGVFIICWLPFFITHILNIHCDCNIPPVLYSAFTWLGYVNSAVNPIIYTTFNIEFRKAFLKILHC

Consider `COC(=O)Nc1cccc(OC(=O)Nc2cccc(C)c2)c1`, for which the Potency result in [1], in assay [3], in [4], in assay [5], in assay [6] and in assay [7] was “inactive” throughout. Further, the Potency result in assay [8], in assay [9], in assay [10], in assay [11], in [12] and in assay [13] was “inactive” in each case. The Potency entry in [14], in assay [15], in assay [16], in assay [17], in assay [18] and in assay [19] was “inactive” in each case. For the same molecule, the Potency in assay [2] was 13.7 µM (active) and inactive.

Turning to `O=C(Cl)CCl`, the Potency entry in assay [1], in assay [2], in [3], in assay [4], in assay [5] and in assay [6] was “inactive” throughout. Moreover, the Potency entry in assay [8], in assay [9], in assay [10], in assay [11], in assay [12] and in [13] was “inactive” throughout. Besides, the Potency result in assay [20], in [14], in [15], in assay [16], in assay [17] and in assay [18] was “inactive” each time. In [19], the Potency entry was “inactive”.

With `CN1C[C@H](C(=O)N[C@]2(C)O[C@@]3(O)[C@@H]4CCCN4C(=O)[C@H](Cc4ccccc4)N3C2=O)C=C2c3cccc4[nH]cc(c34)C[C@H]21`, the Potency entry in assay [1], in assay [2], in assay [3], in assay [4], in [5] and in [6] was “inactive” each time. Besides, the Potency result in assay [7], in assay [8], in assay [10], in assay [14] and in assay [17] was “inactive” throughout. Moreover, the Potency was 1.45 µM (active) and inactive in [9]; 48.8 µM (active) in [15]; 1.23 µM (active) in assay [18].

Turning to `CCNc1nc(NCC)nc(SC)n1`, the Potency entry in [1], in assay [2], in assay [3], in [4], in assay [5] and in assay [6] was “inactive” each time. For the same molecule, the Potency entry in assay [7], in assay [9], in assay [10], in assay [11], in assay [12] and in assay [13] was “inactive” throughout. Also, the Potency entry in assay [20], in assay [14], in [15], in [16], in assay [17] and in assay [18] was “inactive” in each case. For the same molecule, the Potency entry in assay [19] was “inactive”.

As for `OC[P+](CO)(CO)CO`, the Potency entry in assay [1], in [2], in assay [3], in assay [4], in assay [5] and in assay [6] was “inactive” in each case. The Potency entry in [7], in [8], in [9], in assay [11], in assay [12] and in assay [13] was “inactive” in each case. Moreover, the Potency result in assay [20], in assay [14], in assay [15], in assay [16], in assay [18] and in assay [19] was “inactive” throughout.

For the molecule `O=S(=O)(c1ccccc1)c1ccccc1`, the Potency entry in assay [1], in assay [2], in assay [3], in assay [4], in assay [5] and in assay [6] was “inactive” throughout. For the same molecule, the Potency entry in assay [8], in [9], in assay [10], in assay [11], in [12] and in assay [13] was “inactive” in each case. The Potency entry in [20], in assay [14], in [15], in assay [16], in [17] and in assay [19] was “inactive” each time.

On to `COP(=S)(OC)Oc1ccc(SC)c(C)c1`, for which the Potency entry in assay [1], in assay [3], in [4], in assay [5], in assay [6] and in assay [7] was “inactive” in each case. Further, the Potency entry in [8], in assay [9], in [10], in [12], in [13] and in assay [20] was “inactive” each time. Further, the Potency entry in [15], in assay [16], in assay [17], in assay [18] and in [19] was “inactive” each time. The Potency entry in assay [2] was “inactive and 24.3 µM (active)”.

On to `CCOP(=O)(OCC)Oc1ccc([N+](=O)[O-])cc1`, for which the Potency result in [1], in assay [2], in assay [3], in assay [4], in assay [5] and in assay [7] was “inactive” throughout. Moreover, the Potency result in assay [8], in assay [9], in [10], in assay [11], in [12] and in assay [13] was “inactive” each time. Besides, the Potency result in assay [20], in assay [14], in [16], in assay [17], in assay [18] and in assay [19] was “inactive” throughout. Moreover, in [6], the Potency is 654 nM (active) and 513 nM (active).

Source of the values: PubChem BioAssay (Tox21).
